{"source": "PubChem BioAssay (NCATS)", "key": {"[1]": {"test": "Cell Viability - LYMP2-021 (AID 974; active = well fitted curve in the direction sought with a large enough effect; an effect the other way counts as inactive or inconclusive; also: % is scaled to controls: 0 for no effect and ±100 for the full control effect; nearly all actives have a fitted effect of over 55% in size)", "procedure,_shortened": "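In qHTS format, compounds are tested against 2500 lymphoblastoid cells per well for 24 h; viable cell number is inferred from ATP-driven luciferase light, and Hill-equation fitting yields AC50 values.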"}, "[2]": {"test": "Cell Viability - LYMP2-023 (AID 975; active = well fitted curve in the direction sought with a large enough effect; an effect the other way counts as inactive or inconclusive;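 also: plate controls were DMSO only for no effect and 92 µM tetraoctylammonium bromide control for full effect; nearly all actives have a fitted effect of over 55% in size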)", "procedure,_shortened": "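In this qHTS, ATP-based luciferase luminescence (CellTiter-Glo) is quantified in human lymphoblastoid cells after 24 hr compound treatment at 37 C; tetraoctylammonium bromide serves as positive control. Concentration-response curves are Hill-fitted to give AC50.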"}, "[3]": {"test": "Cell Viability - LYMP2-025 (AID 976; active = well fitted curve in the direction sought with a large enough effect; an effect the other way counts as inactive or inconclusive;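 also: plate controls were DMSO only for no effect and tetraoctylammonium bromide control for full effect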)", "procedure,_shortened": "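Luminescent ATP readout after 24 hr treatment of a human lymphoblastoid line (LYMP2-025, 2500 cells/well, 37 C). Reagent developed 30 min at room temperature; AC50 fitted with the Hill equation.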"}, "[4]": {"test": "Cell Viability - LYMP2-002 (AID 977; active = well fitted curve in the direction sought with a large enough effect; an effect the other way counts as inactive or inconclusive;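 also: plate controls were DMSO only for no effect and 92 µM tetraoctylammonium bromide for full effect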)", "procedure,_shortened": "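In this qHTS viability screen, 2500 human lymphoblastoid cells per well receive compound for 24 hr at 37 C, and luciferase-based ATP luminescence gives the viability signal. Tetraoctylammonium bromide serves as positive control.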"}, "[5]": {"test": "Cell Viability - LYMP2-006 (AID 978; active = well fitted curve in the direction sought with a large enough effect; an effect the other way counts as inactive or inconclusive; also: % is scaled to controls: 0 for no effect and ±100 for the full control effect; nearly all actives have a fitted effect of over 60% in size)", "procedure,_shortened": "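qHTS, 1536-well; 2500 cells/well, 5 hr 37 C; cpd 24 hr 37 C; CellTiter-Glo 30 min RT; luminescence. Tetraoctylammonium bromide pos. ctrl. AC50 via Hill eqn.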"}, "[6]": {"test": "Cell Viability - LYMP2-007 (AID 979; active = well fitted curve in the direction sought with a large enough effect; an effect the other way counts as inactive or inconclusive;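 also: cells exposed to compound for 24 h before reading; 0% = DMSO only and the negative end = 92 µM tetraoctylammonium bromide; nearly all actives have a fitted effect of over 60% in size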)", "procedure,_shortened": "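Measured via luciferase-based ATP quantitation: lymphoblastoid cells, 24 hr compound exposure at 37 C, AC50 from Hill fits.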"}, "[7]": {"test": "Cell Viability - LYMP2-008 (AID 980; active = well fitted curve in the direction sought with a large enough effect; an effect the other way counts as inactive or inconclusive; also: % is scaled to controls: 0 for no effect and ±100 for the full control effect; nearly all actives have a fitted effect of over 60% in size)", "procedure,_shortened": "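Measured: ATP-dependent luminescence, proportional to viable cell number, in human lymphoblastoid cells treated 24 hr with compound in complete culture medium. Values are AC50s from Hill-equation modelling of qHTS titrations.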"}, "[8]": {"test": "Cell Viability - LYMP2-010 (AID 981; active = well fitted curve in the direction sought with a large enough effect; an effect the other way counts as inactive or inconclusive; also: % is scaled to controls: 0 for no effect and ±100 for the full control effect; nearly all actives have a fitted effect of over 55% in size)", "procedure,_shortened": "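This 24 hr viability screen uses LYMP2-010 lymphoblastoid cells, quantifies ATP via luciferase luminescence, and derives AC50 from Hill fits of qHTS concentration-response data.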"}, "[9]": {"test": "Cell Viability - LYMP2-012 (AID 982; active = well fitted curve in the direction sought with a large enough effect; an effect the other way counts as inactive or inconclusive;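 also: cellular ATP by luciferase luminescence where a drop means cytotoxicity; cells exposed to compound for one day before reading; 0% = DMSO only and full loss = 92 µM tetraoctylammonium bromide; nearly all actives have a fitted effect of over 55% in size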)"}, "[10]": {"test": "Cell Viability - LYMP2-018 (AID 985; active = well fitted curve in the direction sought with a large enough effect; an effect the other way counts as inactive or inconclusive;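 also: plate controls were DMSO only for no effect and tetraoctylammonium bromide at 92 µM for full effect; nearly all actives have a fitted effect of over 50% in size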)", "procedure,_shortened": "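In this qHTS viability assay, cells are treated for 24 hr and cellular ATP is quantified by luciferase-based luminescence, with tetraoctylammonium bromide as positive control.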"}, "[11]": {"test": "Cell Viability - LYMP2-026 (AID 989; active = well fitted curve in the direction sought with a large enough effect; an effect the other way counts as inactive or inconclusive; also: % is scaled to controls: 0 for no effect and ±100 for the full control effect; nearly all actives have a fitted effect of over 50% in size)", "procedure,_shortened": "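Acute toxicity screen in complete culture medium, with 24 hr compound exposure at 37 C. Viability read as cellular ATP via luciferase reaction, with tetraoctylammonium bromide (6.4pM to 92 uM) as positive control.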"}, "[12]": {"test": "Cell Viability - LYMP1-002 - Assay at 24 hr (AID 993; active = well fitted curve in the direction sought with a large enough effect; an effect the other way counts as inactive or inconclusive; also: % is scaled to controls: 0 for no effect and ±100 for the full control effect)", "procedure,_shortened": "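Viability was judged from intracellular ATP using a luciferase read-out, following a 24-hour compound incubation at 37 C of lymphoblastoid cells seeded at 2500 per well. Concentration-response data were fitted to the Hill equation for AC50.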"}, "[13]": {"test": "qHTS Assay for Lipid Storage Modulators (AID 1519); as to activity change, negative = inhibition: % is scaled to controls: 0 for no effect and ±100 for the full control effect", "details": "Drosophila S3 cells, BODIPY lipid droplet/cell ratio, laser cytometry, cells loaded with oleic acid", "procedure,_shortened": "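Cells seeded at 5,000 per well were treated with compounds over a concentration series and loaded with oleic acid (400 uM, as added). Lipid droplet fluorescence (488 nm excitation, 500-530 nm channel) was read by laser-scanning cytometry and normalized to 20 uM Triacsin C.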"}, "[14]": {"target": "Alpha-galactosidase A (Homo sapiens) (UniProt P06280)", "sequence (P06280 whole entry, looked up)": "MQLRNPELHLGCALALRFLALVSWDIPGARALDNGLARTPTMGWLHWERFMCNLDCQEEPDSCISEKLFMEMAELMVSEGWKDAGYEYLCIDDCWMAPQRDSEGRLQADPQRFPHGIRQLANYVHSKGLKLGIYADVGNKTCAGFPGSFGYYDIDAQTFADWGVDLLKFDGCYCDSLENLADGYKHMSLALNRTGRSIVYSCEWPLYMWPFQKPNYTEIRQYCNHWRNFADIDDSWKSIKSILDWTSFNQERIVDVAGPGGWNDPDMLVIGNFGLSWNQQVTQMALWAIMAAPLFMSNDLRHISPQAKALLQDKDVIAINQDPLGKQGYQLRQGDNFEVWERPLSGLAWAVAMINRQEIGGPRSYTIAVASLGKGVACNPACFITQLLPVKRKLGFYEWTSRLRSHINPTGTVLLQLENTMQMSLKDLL", "test": "Counterscreen for Glucocerebrosidase Inhibitors: qHTS Assay for Human alpha-Galactosidase at pH 4.5 (AID 992; active = well fitted curve in the direction sought with a large enough effect; an effect the other way counts as inactive or inconclusive; also: 0% is about no effect)", "procedure,_shortened": "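Steps: enzyme (2 nM final), then compound across 0.7 nM to 77 uM, then 80 uM fluorogenic galactopyranoside substrate; incubate 20 min at room temperature; quench at pH 10; measure fluorescence at 365/440 nm.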"}, "[15]": {"target": "alpha-glucosidase (Oryza sativa, rice) (UniProt Q653V4)", "test": "Counterscreen for Glucocerebrosidase Inhibitors: qHTS Assay for Rice alpha-Glucosidase at pH 5.0 (AID 997; active = well fitted curve in the direction sought with a large enough effect; an effect the other way counts as inactive or inconclusive;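 also: 0% = full activity with enzyme and -100% = basal without enzyme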)", "procedure,_shortened": "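Endpoint fluorogenic assay at pH 5.0: compounds (0.7 nM to 77 uM) titrated against 4 nM rice enzyme and 400 uM 4-MU-alpha-glucoside for 20 min at room temperature; NaOH/glycine stop, read ex 365/em 440 nm, Hill-fitted AC50.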"}, "[16]": {"details": "measured here: cell count channel max response"}, "[17]": {"details": "measured here: lipid channel max response"}}, "note": "“And” between values parts separate entries of the source, which are not always exact repeats. Equal entries are not always repeated. Inconclusive results are not listed. The source made the active and inactive calls. Unless noted, calls follow the shape of the full dose curve.", "data": [{"compound": "Nc1ccc(S(=O)(=O)Nc2nccs2)cc1", "values": [{"measurement": "Potency", "setting": "[1]", "result": "inactive"}, {"measurement": "Potency", "setting": "[2]", "result": "inactive"}, {"measurement": "outcome", "setting": "[3]", "result": "inactive"}, {"measurement": "outcome", "setting": "[4]", "result": "inactive"}, {"measurement": "outcome", "setting": "[5]", "result": "inactive"}, {"measurement": "Potency", "setting": "[6]", "result": "inactive"}, {"measurement": "Potency", "setting": "[7]", "result": "inactive"}, {"measurement": "Potency", "setting": "[8]", "result": "inactive"}, {"measurement": "outcome", "setting": "[9]", "result": "inactive"}, {"measurement": "Potency", "setting": "[10]", "result": "inactive"}, {"measurement": "Potency", "setting": "[11]", "result": "inactive"}, {"measurement": "Potency", "setting": "[12]", "result": "inactive"}, {"measurement": "activity change, negative = inhibition", "setting": "[13]; at 25.7 µM (top of the series)", "result": "0.978% (inactive)"}, {"measurement": "activity change, negative = inhibition", "setting": "[13]; at 57.5 µM (top of the series)", "result": "7.82% (inactive)"}, {"measurement": "max response", "setting": "[13]; [16]", "result": "0.0037% and 29.7%"}, {"measurement": "max response", "setting": "[13]; [17]", "result": "1.28% and 42.1%"}]}, {"compound": "O=c1cc(CO)occ1O", "values": [{"measurement": "activity change, negative = inhibition", "setting": "[13]; at 57.5 µM (top of the series)", "result": "0.978% (inactive)"}, {"measurement": "max response", "setting": "[13]; [16]", "result": 23.1, "unit": "%"}, {"measurement": "max response", "setting": "[13]; [17]", "result": 26.9, "unit": "%"}]}, {"compound": "CN1CCOC(c2ccccc2)c2ccccc2C1", "note": "(stereo unspecified)", "values": [{"measurement": "activity change, negative = inhibition", "setting": "[13]; at 57.5 µM (top of the series)", "result": "6.92% (inactive)"}, {"measurement": "max response", "setting": "[13]; [16]", "result": 13.7, "unit": "%"}, {"measurement": "max response", "setting": "[13]; [17]", "result": 26.3, "unit": "%"}]}, {"compound": "CSc1ccc2c(c1)N(CCC1CCCCN1C)c1ccccc1S2", "note": "(stereo unspecified)", "values": [{"measurement": "activity change, negative = inhibition", "setting": "[13]; at 57.5 µM (top of the series)", "result": "-0.301% (inactive)"}, {"measurement": "max response", "setting": "[13]; [16]", "result": -6.02, "unit": "%"}, {"measurement": "max response", "setting": "[13]; [17]", "result": -4.98, "unit": "%"}]}, {"compound": "c1ccc(CN(CC2=NCCN2)c2ccccc2)cc1", "values": [{"measurement": "activity change, negative = inhibition", "setting": "[13]; at 25.7 µM (top of the series)", "result": "-2.49% (inactive)"}, {"measurement": "activity change, negative = inhibition", "setting": "[13]; at 57.5 µM (top of the series)", "result": "-1.31% (inactive)"}, {"measurement": "max response", "setting": "[13]; [16]", "result": "2.23% and 6.19%"}, {"measurement": "max response", "setting": "[13]; [17]", "result": "-3.05% and 6.55%"}]}, {"compound": "CNCCCC1c2ccccc2C=Cc2ccccc21", "values": [{"measurement": "outcome", "setting": "[14]", "result": "inactive"}, {"measurement": "outcome", "setting": "[15]", "result": "inactive"}, {"measurement": "activity change, negative = inhibition", "setting": "[13]; at 25.7 µM (top of the series)", "result": "-5.19% (inactive)"}, {"measurement": "activity change, negative = inhibition", "setting": "[13]; at 57.5 µM (top of the series)", "result": "0.497% (inactive)"}, {"measurement": "max response", "setting": "[13]; [16]", "result": "-11.5% and -13.6%"}, {"measurement": "max response", "setting": "[13]; [17]", "result": -15.9, "unit": "%"}]}, {"compound": "NS(=O)(=O)c1cc2c(cc1C(F)(F)F)NC(Cc1ccccc1)NS2(=O)=O", "note": "(stereo unspecified)", "values": [{"measurement": "activity change, negative = inhibition", "setting": "[13]; at 57.5 µM (top of the series)", "result": "2.56% (inactive)"}, {"measurement": "max response", "setting": "[13]; [16]", "result": 6.37, "unit": "%"}, {"measurement": "max response", "setting": "[13]; [17]", "result": 10.5, "unit": "%"}]}, {"compound": "Cn1cc[nH]c1=S", "values": [{"measurement": "activity change, negative = inhibition", "setting": "[13]; at 25.7 µM (top of the series)", "result": "-0.635% (inactive)"}, {"measurement": "activity change, negative = inhibition", "setting": "[13]; at 57.5 µM (top of the series)", "result": "4.03% (inactive)"}, {"measurement": "max response", "setting": "[13]; [16]", "result": "-10.4% and 8.98%"}, {"measurement": "max response", "setting": "[13]; [17]", "result": "-9.93% and 13%"}]}, {"compound": "Cc1ccc(C(C)C)cc2c(C)ccc1-2", "values": [{"measurement": "activity change, negative = inhibition", "setting": "[13]; at 57.5 µM (top of the series)", "result": "7.53% (inactive)"}, {"measurement": "max response", "setting": "[13]; [16]", "result": 18.3, "unit": "%"}, {"measurement": "max response", "setting": "[13]; [17]", "result": 26.1, "unit": "%"}]}, {"compound": "CCn1cc(C(=O)O)c(=O)c2cnc(N3CCNCC3)nc21", "values": [{"measurement": "activity change, negative = inhibition", "setting": "[13]; at 25.7 µM (top of the series)", "result": "-2.05% (inactive)"}, {"measurement": "activity change, negative = inhibition", "setting": "[13]; at 57.5 µM (top of the series)", "result": "0.203% (inactive)"}, {"measurement": "max response", "setting": "[13]; [16]", "result": "0.27% and 20.9%"}, {"measurement": "max response", "setting": "[13]; [17]", "result": "-1.56% and 23.6%"}]}, {"compound": "CCCCOc1cc(C(=O)OCCN(CC)CC)ccc1N", "values": [{"measurement": "activity change, negative = inhibition", "setting": "[13]; at 25.7 µM (top of the series)", "result": "-1.04% (inactive)"}, {"measurement": "max response", "setting": "[13]; [16]", "result": -13.7, "unit": "%"}, {"measurement": "max response", "setting": "[13]; [17]", "result": -14, "unit": "%"}]}, {"compound": "CC(COc1ccccc1)NC(C)C(O)c1ccc(O)cc1", "note": "(stereo unspecified)", "values": [{"measurement": "activity change, negative = inhibition", "setting": "[13]; at 57.5 µM (top of the series)", "result": "4.19% (inactive)"}, {"measurement": "max response", "setting": "[13]; [16]", "result": 1.34, "unit": "%"}, {"measurement": "max response", "setting": "[13]; [17]", "result": 8.74, "unit": "%"}]}, {"compound": "C[C@H]1O[C@@H](n2cc(F)c(=O)[nH]c2=O)[C@H](O)[C@@H]1O", "values": [{"measurement": "activity change, negative = inhibition", "setting": "[13]; at 57.5 µM (top of the series)", "result": "-0.32% (inactive)"}, {"measurement": "max response", "setting": "[13]; [16]", "result": 40.7, "unit": "%"}, {"measurement": "max response", "setting": "[13]; [17]", "result": 39.7, "unit": "%"}]}, {"compound": "CSc1ccc2c(c1)C(N1CCN(C)CC1)Cc1ccccc1S2", "note": "(stereo unspecified)", "values": [{"measurement": "activity change, negative = inhibition", "setting": "[13]; at 57.5 µM (top of the series)", "result": "1.28% (inactive) and 0.609% (inactive)"}, {"measurement": "max response", "setting": "[13]; [16]", "result": "9.1% and -20.8%"}, {"measurement": "max response", "setting": "[13]; [17]", "result": "12.4% and -19.6%"}]}]}
